Records with an inconclusive call do not appear. Calls of active or inactive are those of the source. Unless noted, calls come from the whole dose curve; as a rule, active = well fitted curve in the direction sought with a large enough effect in the repeat runs; inconclusive = weak or mixed curves; inactive = no such curve, though single readings can be large; an effect the other way counts as inactive or inconclusive.
Key:
[1] = qHTS assay to identify aromatase inhibitors - cell viability counter screen (AID 743084);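 note: cells stimulated with testosterone during compound exposure; nearly all actives have a fitted effect of over 55% in size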
[2] = target: Aryl hydrocarbon receptor (Homo sapiens) (UniProt P35869); experiment: qHTS assay to identify small molecule that activate the aryl hydrocarbon receptor (AhR) signaling pathway (AID 743085);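 note: HG2L7.5c1 human HepG2 liver cells with stably integrated DRE-driven firefly reporter; series mostly up to about 70 µM; nearly all actives have a fitted effect of over 15% in size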
Method in brief: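 Reporter assay in engineered HepG2 line HG2L7.5c1, whose plasmid carries twenty dioxin responsive elements upstream of firefly luciferase. Treatment lasted 24 h at 37C; ONE-Glo luminescence gauged induction.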

[3] = qHTS assay to identify small molecule that activate the aryl hydrocarbon receptor (AhR) signaling pathway - cell viability counter screen (AID 743086);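 note: HepG2 liver cells carrying the AhR DRE luciferase reporter; series mostly up to about 70 µM; nearly all actives have a fitted effect of over 45% in size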
Method in brief: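 HepG2-AhR-luc (HG2L7.5c1) cells, 4000/well, were preincubated 5 h at 37C, exposed to compound in qHTS format for 24 hr at 37C, then given CellTiter-Fluor for 30 min; viability was read as fluorescence in the reporter wells.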

[4] = target: Peroxisome proliferator-activated receptor gamma (Homo sapiens) (UniProt P37231); experiment: qHTS assay to identify small molecule agonists of the peroxisome proliferator-activated receptor gamma (PPARg) signaling pathway (AID 743094; active = well fitted activation curve with a large enough effect in the signal ratio in the repeat runs, not every such curve was filed as active; the % refers to the signal ratio)
Method in brief: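 Cells from the PPARg UAS-bla HEK293H line are plated and incubated 5 h at 37C. Compounds in DMSO are pinned in and left 17 h at 37C. LiveBLAzer B/G substrate is then added for 1 h at room temperature before fluorescence is measured.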

[5] = target: Peroxisome proliferator-activated receptor gamma (Homo sapiens) (UniProt P37231); experiment: qHTS assay to identify small molecule antagonists of the peroxisome proliferator-activated receptor gamma (PPARg) signaling pathway (AID 743191; calls by dose curve; note: series mostly up to about 63 µM; nearly all actives have a fitted effect of over 30% in size)
Method in brief: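 GeneBLAzer PPARg UAS-bla HEK293H cells carrying a UAS-driven beta-lactamase reporter were plated at 3000 cells/well, preincubated 5 h at 37C, then given compound for 17 h at 37C; LiveBLAzer B/G FRET substrate was read after 1 h at room temperature.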

[6] = qHTS assay for small molecule agonists of the antioxidant response element (ARE) signaling pathway (AID 743202; active = well fitted activation curve with a large enough effect in the signal ratio in the repeat runs, not every such curve was filed as active; the % refers to the signal ratio)
Method in brief: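 Following a 16 h, 37 C exposure of reporter HepG2 cells (ARE-driven beta-lactamase, 2,000 cells/well) to compounds, FRET substrate was applied for 2 h at room temperature and fluorescence intensity recorded.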

[7] = qHTS assay for small molecule agonists of the antioxidant response element (ARE) signaling pathway - cell viability counter screen (AID 743203; calls by dose curve; note: nearly all actives have a fitted effect of over 55% in size)
Method in brief: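 Cytotoxicity was tested in parallel with the ARE reporter screen. ARE-bla HepG2 cells were exposed to compounds for 16 hrs, and viability was taken from CellTiter-Glo luminescence.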

[8] = qHTS assay for small molecule activators of the heat shock response signaling pathway - cell viability counter screen (AID 743209); note: nearly all actives have a fitted effect of over 50% in size
Method in brief: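 Cytotoxicity counter screen run in parallel with the HSE beta-lactamase reporter, using the same wells. HeLa HSE-bla cells received compound for 5 h at 37 C; ATP-based CellTiter-Glo luminescence was measured after 30 min at room temperature.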

[9] = qHTS assay for small molecule activators of the heat shock response signaling pathway (AID 743210; active = well fitted activation curve with a large enough effect in the signal ratio in the repeat runs, with a control signal flat, not every such curve was filed as active; the % refers to the signal ratio; note: series mostly up to about 63 µM)
Method in brief: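 Heat shock element–beta-lactamase HeLa reporter cells; qHTS with compounds for 5 h at 37 C; detection by FRET substrate fluorescence after 2.5 h at RT.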

[10] = qHTS assay to identify small molecule agonists of the peroxisome proliferator-activated receptor delta (PPARd) signaling pathway - cell viability counter screen (AID 743211); note: nearly all actives have a fitted effect of over 55% in size
Method in brief: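 Multiplexed format: after the 2 h room-temperature LiveBLAzer B/G FRET step, CellTiter-Glo was added to the same wells. Luminescence after 30 min gave cell viability; compound exposure was 17 h at 37C.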

[11] = target: Peroxisome proliferator-activated receptor delta (Homo sapiens) (UniProt Q03181); experiment: qHTS assay to identify small molecule agonists of the peroxisome proliferator-activated receptor delta (PPARd) signaling pathway (AID 743212; calls by dose curve)
Method in brief: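 Beta-lactamase reporter read by fluorescence (LiveBLAzer B/G FRET, 2 h, room temperature). Test agents, in DMSO, incubated at 37 C with PPARd-bla HEK293H cells.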

[12] = target: Peroxisome proliferator-activated receptor delta (Homo sapiens) (UniProt Q03181); experiment: qHTS assay to identify small molecule antagonists of the peroxisome proliferator-activated receptor delta (PPARd) signaling pathway (AID 743215; active = well fitted inhibition curve with a large enough effect in the signal ratio in the repeat runs, not every such curve was filed as active; the % refers to the signal ratio;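 note: cells stimulated with agonist L165041 at 300 nM final during compound exposure; series mostly up to about 62 µM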)
Method in brief: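 Cells: HEK293H with a UAS-driven beta-lactamase reporter responsive to PPARd. Compounds were co-added with L165041 (300 nM, final) and incubated 17 h at 37 C before a 2 h room-temperature FRET substrate step and fluorescence reading.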

[13] = qHTS assay to identify small molecule agonists of the farnesoid-X-receptor (FXR) signaling pathway - cell viability counter screen (AID 743218); note: nearly all actives have a fitted effect of over 45% in size
Method in brief: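 Cells were seeded, left 5 h at 37 C and 5% CO2, then dosed with compound in DMSO for 16 h. After the beta-lactamase FRET read, CellTiter-Glo was added and luminescence measured 30 min later.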

[14] = qHTS assay to identify small molecule antagonists of the farnesoid-X-receptor (FXR) signaling pathway - cell viability counter screen (AID 743221; active = well fitted cell-killing curve with a large enough effect in the repeat runs, not every such curve was filed as active; note: nearly all actives have a fitted effect of over 50% in size)
Method in brief: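 CellTiter-Glo, 30 min RT, luminescence; same wells as the LiveBLAzer FRET read. Cells: FXR-UAS-bla HEK 293T. Treatment: compound with chenodeoxycholic acid 50 uM final, 16 h at 37 C.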

[15] = target: Vitamin D3 receptor (Homo sapiens) (UniProt P11473); experiment: qHTS assay to identify small molecule agonists of the vitamin D receptor (VDR) signaling pathway (AID 743222; calls by dose curve)
Method in brief: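 Cells carrying a VDR-driven beta-lactamase reporter are seeded at 2,000 per well and rested 4 h. Compounds in DMSO are added for 16 h at 37C, and FRET substrate fluorescence is measured after 2 h at room temperature.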

[16] = target: Vitamin D3 receptor (Homo sapiens) (UniProt P11473); experiment: qHTS assay to identify small molecule antagonists of the vitamin D receptor (VDR) signaling pathway (AID 743223; active = well fitted inhibition curve with a large enough effect in the signal ratio in the repeat runs, not every such curve was filed as active; the % refers to the signal ratio)
Method in brief: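 After VDR-bla cells are plated and left 4 h at 37C, DMSO-dissolved compounds and 3 nM (final) calcitriol agonist are added. Incubation continues 16 h at 37C; FRET beta-lactamase substrate then develops 2 h at room temperature.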

[17] = qHTS assay to identify small molecule antagonists of the peroxisome proliferator-activated receptor gamma (PPARg) signaling pathway - cell viability counter screen (AID 743194); note: nearly all actives have a fitted effect of over 55% in size
Method in brief: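 PPARg-UAS-bla HEK293H cells were plated, rested 5 h at 37 C, then treated with compounds plus rosiglitazone (50 nM final) for 17 h at 37 C; viability was then read by CellTiter-Glo luminescence after 30 min at room temperature.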

[18] = target: Bile acid receptor (Homo sapiens) (UniProt Q96RI1); experiment: qHTS assay to identify small molecule antagonists of the farnesoid-X-receptor (FXR) signaling pathway (AID 743217; active = well fitted inhibition curve with a large enough effect in the signal ratio in the repeat runs, not every such curve was filed as active; the % refers to the signal ratio)
Method in brief: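 Cells carrying a UAS-driven beta-lactamase reporter (GeneBLAzer FXR-UAS-bla HEK 293T) were plated and rested 5 h at 37 °C. Compounds in DMSO were added alongside chenodeoxycholic acid agonist at 50 uM final and left 16 h at 37 °C before FRET substrate readout.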

[19] = target: Bile acid receptor (Homo sapiens) (UniProt Q96RI1); experiment: qHTS assay to identify small molecule agonists of the farnesoid-X-receptor (FXR) signaling pathway (AID 743220; active = well fitted activation curve with a large enough effect in the signal ratio in the repeat runs, not every such curve was filed as active; the % refers to the signal ratio)
Method in brief: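 FXR-UAS-bla HEK 293T cells carrying a UAS-driven beta-lactamase reporter were plated for 5 h at 37C/5% CO2, then exposed to DMSO-dissolved Tox21 10K compounds for 16 h at 37C. A LiveBLAzer B/G FRET substrate was loaded for 2 h at room temperature before fluorescence reading.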

[20] = qHTS assay to identify small molecule antagonists of the peroxisome proliferator-activated receptor delta (PPARd) signaling pathway - cell viability counter screen (AID 743213); note: nearly all actives have a fitted effect of over 50% in size
Method in brief: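 Cytotoxicity counter screen: CellTiter-Glo luminescence read 30 min after addition, in the same wells as the reporter assay. There, PPARd UAS-bla HEK293H cells (3000/well) were treated 17 h at 37 C with compound and 300 nM L165041.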

Measured: Potency

Aryl hydrocarbon receptor (Homo sapiens), sequence (P35869 whole entry, looked up): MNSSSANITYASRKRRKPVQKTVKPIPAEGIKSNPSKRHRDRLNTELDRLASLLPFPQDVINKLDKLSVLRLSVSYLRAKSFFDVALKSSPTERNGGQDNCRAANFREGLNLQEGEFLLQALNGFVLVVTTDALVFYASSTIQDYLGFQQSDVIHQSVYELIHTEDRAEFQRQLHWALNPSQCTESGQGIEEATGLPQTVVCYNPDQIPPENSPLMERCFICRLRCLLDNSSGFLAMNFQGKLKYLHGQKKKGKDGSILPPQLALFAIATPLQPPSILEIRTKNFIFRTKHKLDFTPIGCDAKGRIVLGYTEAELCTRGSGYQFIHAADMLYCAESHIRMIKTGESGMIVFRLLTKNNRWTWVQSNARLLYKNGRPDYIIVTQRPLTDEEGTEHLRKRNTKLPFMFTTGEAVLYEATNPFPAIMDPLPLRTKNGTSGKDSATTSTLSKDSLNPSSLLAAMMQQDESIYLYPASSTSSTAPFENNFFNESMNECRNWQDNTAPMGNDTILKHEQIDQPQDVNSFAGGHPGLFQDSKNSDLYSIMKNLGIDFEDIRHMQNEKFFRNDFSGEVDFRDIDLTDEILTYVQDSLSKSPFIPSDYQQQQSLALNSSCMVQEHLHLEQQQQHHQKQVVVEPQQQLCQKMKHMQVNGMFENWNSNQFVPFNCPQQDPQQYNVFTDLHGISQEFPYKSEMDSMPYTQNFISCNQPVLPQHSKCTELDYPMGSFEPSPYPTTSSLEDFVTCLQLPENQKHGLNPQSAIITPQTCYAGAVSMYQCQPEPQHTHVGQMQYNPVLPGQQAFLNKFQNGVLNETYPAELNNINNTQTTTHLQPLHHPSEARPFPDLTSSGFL
Peroxisome proliferator-activated receptor gamma (Homo sapiens), sequence (P37231 whole entry, looked up): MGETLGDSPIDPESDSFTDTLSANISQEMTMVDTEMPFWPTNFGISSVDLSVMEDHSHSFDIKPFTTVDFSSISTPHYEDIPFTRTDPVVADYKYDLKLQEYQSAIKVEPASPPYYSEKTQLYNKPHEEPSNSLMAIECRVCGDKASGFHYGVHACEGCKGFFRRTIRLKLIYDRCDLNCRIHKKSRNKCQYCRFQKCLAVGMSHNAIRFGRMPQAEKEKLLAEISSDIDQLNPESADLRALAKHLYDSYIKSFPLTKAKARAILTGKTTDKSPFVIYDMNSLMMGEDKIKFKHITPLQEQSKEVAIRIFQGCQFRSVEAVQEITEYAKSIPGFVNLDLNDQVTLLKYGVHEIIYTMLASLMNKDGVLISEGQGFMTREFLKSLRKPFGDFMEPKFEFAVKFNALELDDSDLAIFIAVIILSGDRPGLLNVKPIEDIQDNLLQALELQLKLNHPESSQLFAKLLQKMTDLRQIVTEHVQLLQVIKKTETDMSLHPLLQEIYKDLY
Peroxisome proliferator-activated receptor delta (Homo sapiens), sequence (Q03181 whole entry, looked up): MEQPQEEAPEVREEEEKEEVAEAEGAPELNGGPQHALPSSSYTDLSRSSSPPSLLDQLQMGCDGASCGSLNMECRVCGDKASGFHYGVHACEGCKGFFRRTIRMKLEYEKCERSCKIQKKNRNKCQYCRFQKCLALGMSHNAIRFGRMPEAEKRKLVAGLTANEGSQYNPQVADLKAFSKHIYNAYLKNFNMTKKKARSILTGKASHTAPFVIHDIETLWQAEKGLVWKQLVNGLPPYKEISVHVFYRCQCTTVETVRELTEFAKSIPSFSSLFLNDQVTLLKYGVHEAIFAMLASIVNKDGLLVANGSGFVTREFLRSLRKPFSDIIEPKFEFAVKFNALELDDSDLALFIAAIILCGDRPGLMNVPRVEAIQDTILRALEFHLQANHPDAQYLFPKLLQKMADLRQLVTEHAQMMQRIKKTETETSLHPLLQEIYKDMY
Vitamin D3 receptor (Homo sapiens), sequence (P11473 whole entry, looked up): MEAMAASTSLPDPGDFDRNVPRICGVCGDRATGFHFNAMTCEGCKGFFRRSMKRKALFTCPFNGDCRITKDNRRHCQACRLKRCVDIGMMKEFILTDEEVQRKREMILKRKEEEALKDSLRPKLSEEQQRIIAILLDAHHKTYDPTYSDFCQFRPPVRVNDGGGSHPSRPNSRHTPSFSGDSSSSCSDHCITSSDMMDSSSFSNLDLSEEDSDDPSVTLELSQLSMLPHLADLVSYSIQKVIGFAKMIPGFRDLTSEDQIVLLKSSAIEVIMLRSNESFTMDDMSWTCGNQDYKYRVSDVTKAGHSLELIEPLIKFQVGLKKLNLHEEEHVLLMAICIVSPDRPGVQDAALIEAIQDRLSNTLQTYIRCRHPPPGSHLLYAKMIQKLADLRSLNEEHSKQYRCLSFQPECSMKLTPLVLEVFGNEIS
Bile acid receptor (Homo sapiens), sequence (Q96RI1 whole entry, looked up): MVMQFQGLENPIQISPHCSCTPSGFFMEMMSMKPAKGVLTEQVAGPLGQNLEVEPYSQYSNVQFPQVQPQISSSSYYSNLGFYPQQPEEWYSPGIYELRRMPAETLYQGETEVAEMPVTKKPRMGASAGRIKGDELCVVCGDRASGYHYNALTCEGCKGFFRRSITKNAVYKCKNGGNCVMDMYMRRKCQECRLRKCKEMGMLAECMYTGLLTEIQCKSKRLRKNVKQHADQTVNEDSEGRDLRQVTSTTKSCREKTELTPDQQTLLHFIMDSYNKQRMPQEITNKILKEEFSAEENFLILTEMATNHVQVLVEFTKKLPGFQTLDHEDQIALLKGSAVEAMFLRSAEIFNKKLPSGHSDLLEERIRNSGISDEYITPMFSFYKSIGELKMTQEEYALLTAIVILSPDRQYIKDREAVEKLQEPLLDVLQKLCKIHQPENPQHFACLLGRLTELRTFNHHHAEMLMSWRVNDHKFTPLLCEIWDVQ

C[C@H](NC(CCc1ccccc1)C(=O)O)C(=O)N1CCC[C@H]1C(=O)O (stereo partly specified)
not listed: [17] | [18] | [19] | [20]
inactive: all other assays above

O=S(O)CO
not listed: [5] | [14] | [16] | [20]
inactive: all other assays above

COC(=O)c1cc(C(=O)OC)cc(S(=O)(=O)O)c1
not listed: [6] | [8] | [17] | [18] | [20]
inactive: all other assays above

OC[C@]1(O)OC[C@@H](O)[C@H](O)[C@@H]1O
not listed: [6] | [17] | [18] | [19] | [20]
inactive: all other assays above

C[N+](C)(C)CC(O)CC(=O)[O-] (stereo unspecified)
not listed: [5] | [18] | [19] | [20]
inactive: all other assays above

N=c1nc(N2CCCCC2)cc(N)n1O
not listed: [9] | [14] | [15] | [16] | [17]
inactive: all other assays above

CCOC(=O)c1ccc(C)cc1
not listed: [5] | [16] | [18] | [19]
inactive: all other assays above

CC(=O)c1ccccc1O
not listed: [5] | [11] | [12]
inactive: all other assays above
